LEDGF integ inh = blocks HIV-1 LEDGF/p75-dependent DNA integration | TR-FRET IN-LEDGF/p75 DNA integration, Eu/Cy5 | inhibition, % at 3.7 µM | hit rate 0.64% among 370,000 | AID 743269;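 active = inhibition above the screen-wide mean plus 3 SD, cut at about 13% in these data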;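 also: signal is the Cy5 over europium emission ratio at 671 and 618 nm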
UHRF1 binding = blocks human UHRF1 binding to methylated DNA | Q96T88 | UHRF1 binding to methylated oligo, TR-FRET | inhibition, % at 4.4 µM | hit rate 0.75% among 370,000; in the data active = inhibition above about 21%;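 also: UHRF1 SRA domain binding a hemimethylated CpG hairpin DNA probe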
MBD2 inh = blocks human MBD2 binding to methylated DNA; AID 686964; TR-FRET, MBD2 binding to methylated oligonucleotide; hit rate 0.31% among 370,000; inhibition, % at 4.4 µM; Q9UBB5; in the data active = inhibition above about 13%
PLC-gamma1 inh = inhibitors of human phospholipase C gamma1 | purified PLC-gamma1, fluorogenic substrate, fluorescence | inhibition, % at 12.2 µM | hit rate 0.84% among 370,000 | AID 720700; in the data active = inhibition above about 9.5%
PLCb3 inh = inhibitors of human phospholipase C beta3. Q01970. Purified PLC-beta3, fluorogenic substrate, fluorescence. inhibition, % at 12.2 µM. hit rate 0.18% among 370,000. AID 720704; in the data active = inhibition above about 11%
Target sequence (Q01970 whole entry, looked up): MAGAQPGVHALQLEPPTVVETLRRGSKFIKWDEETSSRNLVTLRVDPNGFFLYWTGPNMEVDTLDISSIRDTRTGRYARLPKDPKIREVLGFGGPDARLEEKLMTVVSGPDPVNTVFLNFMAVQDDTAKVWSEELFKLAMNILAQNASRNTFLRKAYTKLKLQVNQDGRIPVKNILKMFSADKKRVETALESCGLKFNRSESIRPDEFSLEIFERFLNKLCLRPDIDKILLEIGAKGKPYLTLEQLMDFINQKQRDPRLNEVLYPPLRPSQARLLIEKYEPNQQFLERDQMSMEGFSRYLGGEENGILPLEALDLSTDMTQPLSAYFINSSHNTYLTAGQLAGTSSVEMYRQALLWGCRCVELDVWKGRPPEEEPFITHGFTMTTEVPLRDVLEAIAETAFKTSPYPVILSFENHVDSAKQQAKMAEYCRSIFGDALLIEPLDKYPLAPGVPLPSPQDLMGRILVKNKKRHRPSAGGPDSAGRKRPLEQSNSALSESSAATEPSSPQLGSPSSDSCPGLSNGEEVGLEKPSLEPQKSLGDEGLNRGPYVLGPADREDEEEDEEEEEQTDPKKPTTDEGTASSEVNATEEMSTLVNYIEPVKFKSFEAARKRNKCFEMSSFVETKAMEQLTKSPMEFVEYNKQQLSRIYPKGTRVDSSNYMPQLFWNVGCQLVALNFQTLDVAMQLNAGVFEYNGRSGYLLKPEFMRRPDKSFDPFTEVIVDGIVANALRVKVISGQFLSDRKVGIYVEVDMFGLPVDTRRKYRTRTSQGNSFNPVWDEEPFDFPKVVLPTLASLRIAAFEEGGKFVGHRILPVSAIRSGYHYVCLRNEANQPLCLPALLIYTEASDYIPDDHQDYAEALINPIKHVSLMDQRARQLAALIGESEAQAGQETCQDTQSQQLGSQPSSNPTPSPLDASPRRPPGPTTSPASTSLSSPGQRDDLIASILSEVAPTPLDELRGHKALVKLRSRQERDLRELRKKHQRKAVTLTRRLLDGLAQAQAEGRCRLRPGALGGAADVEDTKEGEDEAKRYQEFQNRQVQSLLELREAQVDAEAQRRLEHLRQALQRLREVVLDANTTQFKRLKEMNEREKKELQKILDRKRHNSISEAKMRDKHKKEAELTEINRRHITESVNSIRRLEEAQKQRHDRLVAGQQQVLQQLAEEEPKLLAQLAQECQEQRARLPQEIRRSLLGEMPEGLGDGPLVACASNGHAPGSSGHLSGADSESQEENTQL
UHRF1 DNA bind = inhibits human UHRF1 binding to methylated oligonucleotide, MBD2 counter-screen; shares compounds with MBD2 inh; TR-FRET; inhibition, % at 4.4 µM; hit rate 25% among 1,000; AID 720530; in the data active = inhibition above about 21%;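 also: UHRF1 SRA domain binding a labeled hemimethylated CpG hairpin DNA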
MBD2 DBD conf = confirmation of human MBD2-DBD methylated oligonucleotide binding inhibitors | shares compounds with MBD2 inh | TR-FRET MBD2-DBD binding to methylated oligonucleotide | inhibition, % at 4.4 µM | hit rate 26% among 1,000
PLCg1 ctr = PLC-gamma1 inhibition, counter-screen for PLC-beta3 hits; shares compounds with PLC-gamma1 inh; purified PLC-gamma1, fluorogenic substrate, fluorescence; inhibition, % at 12.3 µM; hit rate 3.1% among 3,300; in the data active = inhibition above about 9.5%
PLCbeta3 conf = human PLC-beta3 inhibition, confirmation | AID 743261 | shares compounds with PLC-gamma1 inh | inhibition, % at 12.3 µM | purified PLC-beta3, fluorogenic substrate fluorescence | hit rate 1% among 3,300; in the data active = inhibition above about 11%
IN multimer act = counter-screen for LEDGF/p75 integration inhibitors: HIV-1 integrase multimerization activators; hit rate 17% among 2,000; TR-FRET HIV-1 integrase multimerization, biochemical; AID 1053131; activation, % at 7.7 µM; shares compounds with LEDGF integ inh; in the data active = activation above about 8.9%
TRFRET interf = optically interferes with TR-FRET readout in LEDGF counter-screen. TR-FRET optical interference counterscreen, HIV-1 IN multimerization. inhibition, % at 7.7 µM. 2,000 tested, under 10 active. shares compounds with LEDGF integ inh. AID 1053135;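 active = inhibition above the mean over all tested compounds plus 3 SD, which no compound reached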
IN-LEDGF confirm = confirmation of HIV-1 LEDGF/p75-dependent integration inhibitors; shares compounds with LEDGF integ inh; TR-FRET LEDGF/p75-dependent HIV-1 integration, biochemical; inhibition, % at 3.7 µM; hit rate 36% among 2,000; AID 1053136
Each line names hits and unclear results; the compound was inactive in the other large screens (follow-up assays come after a bar, where shown). Sampled rows, rich in hits. Any-hit rate of the full collection: about 2.4%. Rule as the data show it, unless noted: active = inhibition above about 14%; inactive = the rest.

COc1ccc(C(=O)Nc2ccc(C)c(S(=O)(=O)N3CCCCCC3)c2)cc1	PLC-gamma1 inh 11 | PLCg1 ctr inactive | PLCbeta3 conf inactive
COC(=O)C1CN(Cc2ccc(OC)cc2)CCS(=O)(=O)N1Cc1ccc(C(F)(F)F)cc1 (stereo not drawn)	none
COc1ccc(-c2coc3c(C)c4oc(=O)c(CC(=O)O)c(C)c4cc23)cc1	none
O=C1c2ccccc2C(=O)N1OCc1ccccc1[N+](=O)[O-]	PLC-gamma1 inh 13.0 | PLCg1 ctr inactive | PLCbeta3 conf inactive
CCOc1ccc(-n2c(SC/C=C/c3ccccc3)nnc2-c2cccs2)cc1	none
COc1ccc(CN2C(C(=O)NCC(C)C)CSCCS2(=O)=O)cc1 (stereo not drawn)	none
COc1ccc2nc(N=Nc3ccc(N(C)C)cc3)sc2c1	none
O=S(=O)(Nc1cc2nc3ccccc3nc2n1Cc1ccccc1)c1ccc(Cl)cc1	LEDGF integ inh 24, MBD2 inh 16 | UHRF1 DNA bind inactive | MBD2 DBD conf 18 | IN multimer act inactive | TRFRET interf inactive | IN-LEDGF confirm 73
O=C(Nc1cc2c(oc1=O)CCCC2=O)c1ccc(Cl)cc1	LEDGF integ inh 17, UHRF1 binding 41, MBD2 inh 16 | UHRF1 DNA bind 29 | MBD2 DBD conf 16 | IN multimer act inactive | TRFRET interf inactive | IN-LEDGF confirm 22
CC(C)C[C@@H]1NC(=O)[C@H]2C[C@@]3(C)c4ccccc4N[C@H]3N2C1=O	none
O=C(O)c1ccc(N/N=C/C2=C(N3CCOCC3)C(=C\c3ccccc3)/CC2)cc1	LEDGF integ inh 54, UHRF1 binding 51, MBD2 inh 19 | UHRF1 DNA bind inactive | MBD2 DBD conf inactive | IN multimer act inactive | TRFRET interf inactive | IN-LEDGF confirm 17
O=C(/C=C/c1ccco1)c1cccnc1	LEDGF integ inh 67, UHRF1 binding 84, MBD2 inh 31 | UHRF1 DNA bind 44 | MBD2 DBD conf 20 | IN multimer act inactive | TRFRET interf inactive | IN-LEDGF confirm 51
CC(C)C[C@@H](CN)NC(=O)c1nc[nH]c1C(=O)N[C@@H](Cc1ccccc1)C(=O)CNC[C@H](C)NC(=O)c1nc[nH]c1C(=O)N[C@@H](C)C(=O)O	none
O=C(CC1SC(=Nc2ccccc2)N(CCO)C1=O)Nc1ccccc1 (stereo not drawn)	none
O=C(NCCC1=CCCCC1)C(=O)NCC(c1ccco1)N1CCN(c2ccccc2)CC1 (stereo not drawn)	PLC-gamma1 inh 13 | PLCg1 ctr inactive | PLCbeta3 conf inactive
O=C(OCc1cn([C@H]2C[C@H](c3ccccc3)N(CC3CCCCC3)C[C@@H]2O)nn1)c1ccccc1	none
O=C(O)Cc1c[nH]c2cccc(O)c12	LEDGF integ inh 73, UHRF1 binding 95, MBD2 inh 55, PLC-gamma1 inh 25 | UHRF1 DNA bind 40 | MBD2 DBD conf 16 | IN multimer act 55 | TRFRET interf inactive | IN-LEDGF confirm 39
COC(=O)c1ccccc1NC(=O)Cn1cnc2c1c(=O)n(C)c(=O)n2C	PLC-gamma1 inh 10 | PLCg1 ctr inactive | PLCbeta3 conf inactive
COc1ccc(-n2cccc2/C=C2/NC(=O)N(c3cccc(Cl)c3)C2=O)cc1	none
Cc1cccc(NC(=O)C2(c3cccs3)CCOCC2)c1	none
COc1ccc(-c2noc(C3CCCN(C(=O)N[C@@H]4C[C@H]4c4ccccc4)C3)n2)cc1 (stereo partly drawn)	none
Cn1cccc1-c1nc2ccc(NC(=O)c3ccc([N+](=O)[O-])cc3)cc2[nH]1	PLC-gamma1 inh 14 | PLCg1 ctr inactive | PLCbeta3 conf inactive
O=S1(=O)c2c(cccc2N2CCSCC2)Oc2ccccc2CN1Cc1cn(Cc2cccc(C(F)(F)F)c2)nn1	none
CC1=NN(Cc2ccccc2)C(=O)C1	PLC-gamma1 inh 13 | PLCg1 ctr inactive | PLCbeta3 conf inactive
CC(C)Cn1c(N)c(C(=O)CSc2ccccc2)c(=O)n(C)c1=O	none
Cn1c(NC(=O)c2ccc(F)cc2)nc2ccccc21	none
CC(Nc1ccc(Cl)cc1)c1cc(Cl)ccc1O (stereo not drawn)	none
S=C(NC1CC1)SCc1ccco1	LEDGF integ inh 35, UHRF1 binding 54, MBD2 inh 24 | UHRF1 DNA bind inactive | MBD2 DBD conf inactive | IN multimer act inactive | TRFRET interf inactive | IN-LEDGF confirm inactive
O=C(C1COc2ccccc2O1)N1CCN(c2ccccc2)CC1 (stereo not drawn)	none
Cc1ccc(/C=C/C(=O)NCc2ccco2)o1	LEDGF integ inh 37, UHRF1 binding 54, MBD2 inh 14 | UHRF1 DNA bind 48 | MBD2 DBD conf 17 | IN multimer act 13 | TRFRET interf inactive | IN-LEDGF confirm 60
Cc1ccc(NC(=O)CSc2nnc(-c3cnccn3)n2C)cc1C	PLC-gamma1 inh 9.7 | PLCg1 ctr inactive | PLCbeta3 conf inactive
O=C(Nc1nc2ncccn2c1-c1ccccc1)c1ccccc1	none
Fc1ccc(-c2csc3ncnc(N4CCN(c5ccccc5)CC4)c23)cc1	none
N#C/C(=C\c1cc(O)c(O)c(O)c1)C(N)=O	LEDGF integ inh 68, UHRF1 binding 47, MBD2 inh 32, PLC-gamma1 inh 18 | UHRF1 DNA bind inactive | MBD2 DBD conf inactive | PLCg1 ctr inactive | PLCbeta3 conf inactive | IN multimer act 31 | TRFRET interf inactive | IN-LEDGF confirm 31
Cc1ccccc1C(=O)NNC(=S)NC(=O)c1ccc(Cl)cc1Cl	none
CC(=O)OCCCNc1cc(SCc2ccco2)c2nonc2c1[N+](=O)[O-]	LEDGF integ inh 66, UHRF1 binding 59, MBD2 inh 14 | UHRF1 DNA bind inactive | MBD2 DBD conf inactive | IN multimer act inactive | TRFRET interf inactive | IN-LEDGF confirm 24
CCCOc1ccc(/C=c2\sc3nc(-c4ccco4)nn3c2=O)cc1OCC	LEDGF integ inh 13, UHRF1 binding 31, MBD2 inh 31 | UHRF1 DNA bind inactive | MBD2 DBD conf inactive | IN multimer act inactive | TRFRET interf inactive | IN-LEDGF confirm inactive
CCN(CC)Cc1cc(O)c(CN(CC)CC)cc1O	LEDGF integ inh 64, UHRF1 binding 52, MBD2 inh 17 | UHRF1 DNA bind inactive | MBD2 DBD conf inactive | IN multimer act inactive | TRFRET interf inactive | IN-LEDGF confirm 57
CCOc1ccc(C(=O)Oc2cc(C)[nH]c(=O)c2[N+](=O)[O-])cc1OCC	PLC-gamma1 inh 10.2 | PLCg1 ctr inactive | PLCbeta3 conf inactive
O=C(NN=Cc1ccc2c(c1)OCO2)NN=Cc1ccc2c(c1)OCO2	none
O[C@H](COc1cccc(Cl)c1)CN1CCC(C(O)(c2ccccc2)c2ccccc2)CC1	none
Cc1ccc(-c2nc3c(c(=O)[nH]c(=O)n3Cc3ccccc3)n2C)o1	LEDGF integ inh 23, UHRF1 binding 30, MBD2 inh 16 | UHRF1 DNA bind inactive | MBD2 DBD conf inactive | IN multimer act inactive | TRFRET interf inactive | IN-LEDGF confirm 34
